Assay results taken from PubChem BioAssay AID1159580 (chemical genetic matrix, 2015).
“And” between values parts separate entries of the source, which are not always exact repeats. Identical values can stand only once. Hit rate of the full screen: of about 5,500 compounds, about 2,000 (36%) were called active. About 18% were inconclusive and are not listed. Rule as the data show it: active = normalized growth mostly below about 0.91 (no sharp cut-off); inconclusive = no clear call, values can overlap the other calls; inactive = mostly above about 0.92. The list shows a part of the results.

Assay: chemical genetic growth profiling, strain panel (AID 1159580);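 also: tested at 20 µM; growth read once vehicle control cultures reached saturation at 30 °C; 1 = growth at the plate median or of vehicle wells; lower values mean less growth of the strain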
Conditions: S. cerevisiae deletion strains, growth OD

Measured: normalized growth

CC1=C(/C=C/C(C)=C/C=C/C(C)=C\C(=O)O)C(C)(C)CCC1
inactive: locus YAL013W, strain DEP1, active compounds read low 0.968 | locus YAL021C, strain ccr4, active compounds read low 1.01 | locus YAL026C, strain drs2, active compounds read low 0.999 | locus YAL030W, strain snc1, active compounds read low 0.977 | locus YAL040C, strain CLN3, active compounds read low 1.01 | locus YBL061C, strain skt5, active compounds read low 0.984 | locus YBR009C, strain hhf1, active compounds read low 1.01 | locus YBR021W, strain FUR4, active compounds read low 1.02 | locus YBR023C, strain chs3, active compounds read low 0.985 | locus YBR171W, strain sec66, active compounds read low 0.964 | locus YBR229C, strain ROT2, active compounds read low 1 | locus YBR231C, strain swc5, active compounds read low 0.989 | locus YBR279W, strain paf1, active compounds read low 0.996 | locus YCL011C, strain gbp2, active compounds read low 0.994 | locus YCL016C, strain dcc1, active compounds read low 0.999 | locus YCL029C, strain bik1, active compounds read low 0.992 | locus YCL061C, strain MRC1 (second series), active compounds read low 1 | locus YCL069W, strain vba3, active compounds read low 0.986 | locus YCR088W, strain abp1, active compounds read low 0.995 | locus YDL005C, strain med2, active compounds read low 0.979 | locus YDL035C, strain GPR1, active compounds read low 0.95 | locus YDL040C, strain nat1, active compounds read low 0.987 | locus YDL074C, strain BRE1, active compounds read low 0.856 | locus YDL101C, strain DUN1, active compounds read low 1.01 | locus YDL134C, strain PPH21, active compounds read low 1 | locus YDL185W, strain tfp1, active compounds read low 1 | locus YDL192W, strain arf1, active compounds read low 1 | locus YDR001C, strain nth1, active compounds read low 0.987 | locus YDR069C, strain doa4, active compounds read low 0.967 | locus YDR101C, strain arx1, active compounds read low 0.985 | locus YDR137W, strain rgp1, active compounds read low 0.937 | locus YDR150W, strain NUM1, active compounds read low 1.02 and 1.01 | locus YDR159W, strain sac3, active compounds read low 1.01 | locus YDR162C, strain NBP2, active compounds read low 0.957 | locus YDR195W, strain ref2 0.972 | locus YDR297W, strain sur2, active compounds read low 0.987 | locus YDR318W, strain mcm21, active compounds read low 0.97 | locus YDR334W, strain swr1, active compounds read low 0.982 | locus YDR335W, strain msn5, active compounds read low 0.987 | locus YDR363W, strain ESC2, active compounds read low 1.01 | locus YDR388W, active compounds read low 1 | locus YDR392W, strain spt3, active compounds read low 1.01 | locus YDR502C, strain sam2, active compounds read low 0.975 | locus YEL003W, strain gim4, active compounds read low 0.989 | locus YEL037C, strain rad23, active compounds read low 0.979 | locus YEL061C, strain CIN8 (second series), active compounds read low 0.991 | locus YEL061C, strain CIN8, active compounds read low 1 | locus YER002W, strain NOP16, active compounds read low 1.03 | locus YER015W, strain faa2, active compounds read low 0.993 | locus YER016W, strain bim1, active compounds read low 1.02 | locus YER110C, active compounds read low 1 | locus YER111C, strain swi4, active compounds read low 0.954 | locus YER155C, strain BEM2 (second series), active compounds read low 1 | locus YER155C, strain BEM2, active compounds read low 1.01 | locus YER167W, strain BCK2, active compounds read low 0.966 | locus YFR010W, strain ubp6, active compounds read low 0.961 | locus YGL078C, strain dbp3, active compounds read low 1 | locus YGL086W, strain mad1, active compounds read low 0.992 | locus YGL167C, strain pmr1, active compounds read low 0.975 | locus YGL173C, strain kem1, active compounds read low 0.972 | locus YGL227W, strain vid30, active compounds read low 0.974 | locus YGL240W, strain doc1, active compounds read low 0.958 | locus YGL248W, strain PDE1, active compounds read low 0.995 | locus YGL253W, strain hxk2, active compounds read low 0.996 | locus YGR078C, strain PAC10, active compounds read low 0.908 and 1.02 | locus YGR135W, strain pre9, active compounds read low 0.974 | locus YGR229C, strain SMI1, active compounds read low 0.82 and 1.02 | locus YGR252W, strain gcn5, active compounds read low 1.02 | locus YHR013C, strain ard1, active compounds read low 0.982 | locus YHR027C, strain rpn1, active compounds read low 0.997 | locus YHR030C, strain SLT2, active compounds read low 1 and 1.02 | locus YHR079C, strain IRE1 (second series), active compounds read low 0.988 | locus YHR079C, strain IRE1, active compounds read low 1.04 | locus YHR094C, strain hxt1, active compounds read low 0.999 | locus YHR129C, strain ARP1, active compounds read low 0.996 | locus YHR142W, strain chs7, active compounds read low 0.979 | locus YHR200W, strain rpn10, active compounds read low 1 | locus YIL066C, strain RNR3, active compounds read low 0.984 | locus YIL073C, strain SPO22, active compounds read low 0.934 | locus YIL125W, strain kgd1, active compounds read low 0.995 | locus YIR030C, strain dcg1, active compounds read low 1.01 | locus YJL092W, strain hpr5, active compounds read low 0.965 | locus YJL095W, strain BCK1 (second series), active compounds read low 0.99 | locus YJL095W, strain BCK1, active compounds read low 0.918 and 1.01 | locus YJL115W, strain asf1, active compounds read low 0.962 | locus YJL129C, strain trk1, active compounds read low 0.956 | locus YJL134W, strain LCB3, active compounds read low 1 | locus YJL154C, strain vps35, active compounds read low 0.986 | locus YJL164C, strain tpk1, active compounds read low 1.01 | locus YJL166W, strain qcr8, active compounds read low 0.928 | locus YJL168C, strain set2, active compounds read low 0.999 | locus YJL187C, strain SWE1 (second series), active compounds read low 0.986 | locus YJL187C, strain SWE1, active compounds read low 0.994 | locus YJR043C, strain POL32, active compounds read low 0.87 | locus YJR066W, strain TOR1, active compounds read low 0.972
